Data as given in PubChem BioAssay AID720711 (National Center for Advancing Translational Sciences (NCATS), 2013).
The whole screen tested about 360,000 compounds, of which about 290 (0.081%) were called active. The call rests on the fitted dose curve; in most records, active means well fitted activation curve with a large enough effect; inconclusive means small, poorly fitted or top-dose-only effect; inactive means no such curve, though single readings can be large or run the other way. The full list was thinned out, with actives kept by preference.

Target: Rap guanine nucleotide exchange factor 4 (Homo sapiens) (UniProt Q8WZA2)
Sequence (Q8WZA2 whole entry, looked up): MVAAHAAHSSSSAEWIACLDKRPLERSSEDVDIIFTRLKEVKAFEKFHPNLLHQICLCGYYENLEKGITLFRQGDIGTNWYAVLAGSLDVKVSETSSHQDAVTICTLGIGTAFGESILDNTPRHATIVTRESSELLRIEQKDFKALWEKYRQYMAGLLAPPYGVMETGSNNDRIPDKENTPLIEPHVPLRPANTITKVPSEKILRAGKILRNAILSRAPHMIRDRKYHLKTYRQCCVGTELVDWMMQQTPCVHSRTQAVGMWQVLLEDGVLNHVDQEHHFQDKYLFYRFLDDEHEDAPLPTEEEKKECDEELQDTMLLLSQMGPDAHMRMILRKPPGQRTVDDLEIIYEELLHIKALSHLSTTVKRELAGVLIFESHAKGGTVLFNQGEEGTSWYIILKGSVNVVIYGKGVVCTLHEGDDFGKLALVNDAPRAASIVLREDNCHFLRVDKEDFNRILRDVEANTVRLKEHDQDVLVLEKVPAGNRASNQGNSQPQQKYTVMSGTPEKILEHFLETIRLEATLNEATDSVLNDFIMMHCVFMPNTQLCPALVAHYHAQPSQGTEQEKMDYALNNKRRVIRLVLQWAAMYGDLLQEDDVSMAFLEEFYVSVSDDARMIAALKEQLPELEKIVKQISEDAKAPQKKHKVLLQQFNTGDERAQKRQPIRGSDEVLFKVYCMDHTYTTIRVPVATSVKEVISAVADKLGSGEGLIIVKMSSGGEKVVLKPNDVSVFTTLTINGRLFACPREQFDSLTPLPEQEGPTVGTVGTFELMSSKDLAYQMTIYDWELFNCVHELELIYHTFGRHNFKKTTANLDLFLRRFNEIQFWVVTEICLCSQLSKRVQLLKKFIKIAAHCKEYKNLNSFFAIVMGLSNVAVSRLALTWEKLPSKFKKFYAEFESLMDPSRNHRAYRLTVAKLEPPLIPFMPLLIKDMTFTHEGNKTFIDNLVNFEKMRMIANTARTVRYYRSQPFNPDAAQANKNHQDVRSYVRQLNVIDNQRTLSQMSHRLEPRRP
Test: qHTS for Agonist of cAMP-regulated guanine nucleotide exchange factor 4 (EPAC2): primary screen; further: nearly all actives have a fitted effect of over 50% in size
Conditions: biochemical qHTS; Potency: EPAC2 activation; series mostly up to 154 µM
Source text: In multi-cellular eukaryotic organisms, the effects of cAMP are transduced by two ubiquitously-expressed intracellular cAMP receptors, the classic protein kinase A/cAMP-dependent protein kinase (PKA/cAPK) and the more recently discovered exchange protein directly activated by cAMP/cAMP-regulated guanine nucleotide exchange factor (EPAC/cAMP-GEF). Both PKA and EPAC are ubiquitously expressed in all tissues, and an increase in intracellular cAMP levels will lead to the activation of both PKA and EPAC. Therefore, careful dissections of the individual role and relative contribution of EPAC and PKA within the overall cAMP signaling in various model systems are critical for further elucidating the mechanism of cAMP signaling. To date no EPAC-specific antagonists and agonist, as well as isoform-specific agonists have been reported, and developing EPAC-specific pharmacological probes to determine the physiological functions that EPAC play in the overall cAMP-mediated signaling remains a major challenge within the research field. Furthermore, identified regulators of EPAC may lead to new mechanism-based therapeutic strategies specifically targeting the EPAC / cAMP-signaling components as EPAC has been implicated to play important roles in major human pathological conditions such as diabetes, heart disease, and cancer.
This qHTS will be used to screen the Molecular Libraries Small Molecule Repository (MLSMR) as a concentration-titration series using the NCGC unique quantitative screening (qHTS) platform to find activators for EPAC2. In addition, this assay will also be used as a counterscreen for the EPAC1 qHTS. This fluorescent based assay is developed and validated for EPAC2 that measures exchange using EPAC effector Rap1 complex with BODIPY-GDP, a GDP analog with a tethered fluorophores. Activators are identified by monitoring the change in fluorescence signal as the exchanged free BODIPY-GDP has a reduced fluorescence compared to Rap1-bound BODIPY-GDP. […] in signal (activation) is the desired outcome for the EPAC2 agonist while no activity in this assay is desired for the EPAC1 agonist counterscreen.
[1] de Rooij, J., Zwartkruis, F. J., Verheijen, M. H., Cool, R. H., Nijman, S. M., Wittinghofer, A., and Bos, J.L. (1998) Nature 396, 474-477
[2] Kawasaki, H., Springett, G. M., Mochizuki, N., Toki, S., Nakaya, M., Matsuda, M., Housman, D. E., and Graybiel, A. M. (1998) Science 282, 2275-2279
NIH Chemical Genomics Center [NCGC]
NIH Molecular Libraries Probe Centers Network [MLPCN]
Assay Submitter (PI): Xiaodong Cheng, The University of Texas, Medical Branch
Briefly, three uL of reagents (100 nM EPAC2, 250 nM RAP1B-BODIPY-GDP, 50 uM GDP) were dispensed into a 1536-well Greiner black solid-bottom medium binding assay plate. Controls and test compounds (23 nL) were transferred to the plate via a Kalypsys pin tool equipped with a 1536-pin array. The plates were centrifuged at 1,000 rpm for 15 seconds followed by 5 minute incubation at room temperature. The assay plates were read at 5 minute intervals for 30 minutes in the ViewLux plate reader using 480nm excitation and 540nm emission filters. The results were normalized to the agonist positive control of 6.5 mM cAMP.
Potency means the concentration at half of the fitted maximal effect.

Potency, active:
Cc1ccc(N=Cc2c(O)n(-c3nccs3)c(=O)c3ccccc23)c(C)c1 70.8 µM, CCCCCCc1cc2cc(-c3nnc(-c4ccccc4)o3)c(=O)oc2cc1O 44.7 µM, COc1ccc(C(=O)Nc2nc(-c3ccc(OC)cc3)c(-c3ccc([N+](=O)[O-])cc3)s2)cc1 112 µM, Cc1cc2nc3c(=O)n(Cc4ccccc4)c(=O)[nH]c3nc2cc1N 112 µM, CCOC(=O)c1cc2n(c1N)-c1ccccc1C2=O 89.1 µM, Cc1ccc(-c2nn(-c3ccccc3)cc2/C=C2\SC(=S)N(CCCCCC(=O)O)C2=O)o1 126 µM

Potency, inactive:
Cc1sc2ncn(CC(=O)NCCCC(=O)N3CCN(c4ccccc4F)CC3)c(=O)c2c1C, CC(C)(C)OC(=O)NC(Cc1ccccc1)C(=O)NC(CSC1CCCCO1)C(=O)NN (centres undefined), COc1ccc(C)c(Cn2c(-c3nonc3N)nc3ccccc32)c1, CCc1cc2c(=O)c(-c3ccon3)c(N)oc2cc1OC, Cc1oc(C)c(C(=O)NCCCC(=O)O)c1C(=O)NCCCC(=O)O, Cc1ccc(N=C2SCCCN2C(=O)c2cccc(N3C(=O)CCC3=O)c2)cc1Cl, O=C(CCc1ccccc1)Nc1ccnn1C1CCN(Cc2ccc(OCCO)cc2)CC1, COc1ccc(N2C(=O)NC(NS(=O)(=O)c3ccc(Cl)cc3)(C(F)(F)F)C2=O)cc1 (centres undefined), CC(C)(C)NC(=O)Cn1c(SCC(=O)Nc2nccs2)nc2ccccc21, COCC(=O)N1CCc2ccc(NC(=O)c3ccccc3Cl)cc2C1, COc1ccccc1CNS(=O)(=O)c1cc2c3c(c1)CCC(=O)N3CCC2, CCn1nc(C)c(CNC(=O)C2CCC(=O)N(Cc3cccc(F)c3)C2)c1C (centres undefined), CCO[C@@H]1OC(C(=O)N2CCOCC2)=C[C@H](C)[C@H]1CCCO, COCC1CCN(C(=O)CCc2nnc(C3(c4ccc(Cl)cc4)CCC3)o2)C1 (centres undefined), CN(CCc1ccccn1)C(=O)c1ccc(OC2CCN(CCc3ccccc3)CC2)cc1, COc1ccc(-c2nnc(SCC(=O)Nc3cccnc3Cl)n2C)cc1, COc1cc(C)c(Cl)cc1S(=O)(=O)n1ccnc1, COCc1cc(C(C)=O)ccc1OC, Cc1ccc(S(=O)(=O)N2[C@@H](Cc3ccccc3)CO[C@H]2CC(=O)OCc2ccccc2)cc1, CCc1nc2sc3c(Cl)ncnc3c2c2c1CCCC2, CC(C)(C)[C@H]1C=C(C(=O)NCc2ccccc2)O[C@@H](OCc2ccc(CO)cc2)C1, O=C1/C(=C/c2coc3ccc(O)cc3c2=O)SC(=S)N1c1ccccc1, COc1ccc(-c2[nH][nH]c(=O)c2NC(=O)c2ccc([N+](=O)[O-])cc2)cc1, CCOC(=O)c1c(NC(=S)Nc2ccccc2)sc2c1CCN(C)C2, Cc1cc(Cl)c2oc(C(=O)N3CCC(O)(c4ccccc4)CC3)c(C)c2c1, Cc1ccc(CNC(=O)c2ccc3c(c2)S(=O)(=O)c2ccccc2C3=O)cc1, COC(=O)c1sc(N2CCN(Cc3ccccc3)CC2)nc1N, C=C1C(=O)OC2C1CCC(C)=CCCC1(C)OC21 (centres undefined), CCN(CC)C(=O)CSC(Nc1cccc(F)c1)=C(C#N)C#N, CC(=O)c1nc(N2C(=O)C3CC=C(C)CC3C2=O)sc1C (centres undefined), CCNC(=O)N1CCN(S(=O)(=O)c2ccc3c(c2)OCCCO3)CC1, NC1=NOC(=O)C1C1CCCCC1 (centres undefined), CC1CCN(c2ccc3c(c2)S(=O)(=O)c2cc(C(=O)O)ccc2C3=O)CC1, CCCNC(=S)NC1CC2CCCC(C1)N2CC(C)C (centres undefined), Cc1sc2ncn(CC(=O)NCCN(C)C)c(=O)c2c1S(=O)(=O)N1CCC(C)CC1, CCOc1ccccc1Nc1nnc(SCC(=O)NCC2CCCO2)s1 (centres undefined), Cn1ncc(N2CCN(S(=O)(=O)c3ccc(Br)cc3)CC2)c(Cl)c1=O, CN1C(CC(=O)Nc2ccc(Br)cc2)c2ccccc2CC1(C)C (centres undefined), CCCN(CC(=O)Nc1ccc(OC)c(OC)c1)CC(=O)Nc1ccc(F)c(F)c1F, CCCn1c(C)cc(/C=C(\C#N)C(=O)OCC(=O)N(C)c2c(N)n(Cc3ccccc3)c(=O)[nH]c2=O)c1C, CCCN(CC(=O)Nc1ccc(C(N)=O)cc1)CC(=O)Nc1ccccc1C, CCN(CC)CCn1c(N)c(S(=O)(=O)c2ccccc2)c2nc3ccccc3nc21, COc1cc(-c2nnn(CC(=O)NCc3ccccc3)n2)cc(OC)c1OC, O=C(COC(=O)C1CC2C=CC1C2)Nc1ccccc1 (centres undefined), COCCNC(=O)C1C(=O)Nc2ccccc2C(=O)N1c1ccc2c(c1)OCCO2 (centres undefined), O=C(Nc1ccc(Br)cn1)C1CCN(S(=O)(=O)c2cccs2)CC1, O=CN1CCN(C(=O)c2ccc(Br)o2)CC1, O=C1C=C(c2ccnc3cc(Cl)ccc23)C[C@@H](c2ccc3c(c2)OCO3)C1, CCCCc1nc2cc(C(=O)N3CCCCC3CCO)ccc2o1 (centres undefined), COc1ccccc1CNC(=O)CN1CCC(n2cnc3cc(F)ccc32)CC1, Cn1c(=O)c2c(nc(N3CCCCCC3)n2CC(O)COc2ccc(Cl)cc2)n(C)c1=O (centres undefined), COc1cc(C(=O)NCC(=O)NCCSc2ccc(Br)cc2)cc(OC)c1OC, Cc1ccc(S(=O)(=O)N2CCC(C(=O)N[C@@H](C)C(=O)NCCc3ccccc3)CC2)cc1, CC(C)N1C(=S)SC(C)(C)C1n1oc(=O)n(-c2ccc(Cl)c(Cl)c2)c1=O (centres undefined), COCCN1CCN(C(=O)c2cc(COc3ccc(F)cc3Cl)on2)CC1, Cc1occc1-c1nnc(SCC(=O)NC2(C#N)CCCC2)n1C, CCCCN1C(=O)C(CC(=O)NC(c2ccccc2)c2ccccc2)CC(C(=O)N2CCOCC2)=C1C (centres undefined), CCOC(=O)/C(C#N)=C\c1c(C)cc(C)c(COC(C)=O)c1C, COCc1[nH][nH]c(=O)c1C=Nc1ccc(F)cc1F, Cc1ccc(CNC(=O)C2CCN(S(=O)(=O)c3ccc4nc5c(c(C(=O)O)c4c3)CC(C)CC5)CC2)cc1 (centres undefined), O=C(NC1(C(F)(F)F)N=C2SCCN2C1=O)c1ccco1 (centres undefined), Nc1nnc(SCC(=O)OCc2ccc(Cl)c(Cl)c2)s1, CCN(C(=O)C1CCCN(c2nc(-c3ccc(OC)cc3)no2)C1)c1ccc(OC)cc1 (centres undefined), N#CCCN1CCN(S(=O)(=O)c2ccc(S(=O)(=O)NC3CC3)cc2)CC1, COc1ccc(/C=C(\C#N)C(=O)ONC2=NCCCCC2)cc1, NC(=O)c1ccccc1N=Cc1ccc2ccccc2c1, O=C(NCCCN1CCCCC1)C1CCCN(c2ncnc3c2nc2n3CCCCC2)C1 (centres undefined), COc1ccc(-c2ocnc2C(=O)Nc2ccc3c(c2)CCC3)cc1, CCOC(=O)N1CCC(C(N)=O)CC1, CCO[C@@H]1OC(C(=O)NC2CC2)=C[C@H](C)[C@H]1CCCO, CC1=C(C(=O)N(C(C)C)C(C)C)CC(CC(=O)NCC2CCCCC2)C(=O)N1Cc1ccccc1 (centres undefined), COc1ccc(S(=O)(=O)NC(CC(=O)NCc2ccccc2OC)c2ccco2)cc1 (centres undefined), Cc1ccc(S(=O)(=O)CCC(=O)OCc2ccccc2)cc1, CN(C)C(=O)c1nc2ccc(Cl)cn2c1CNCc1cccc(OC(F)(F)F)c1, CCn1cc(NC(=O)Nc2ccc(OC)c(OC)c2)c(C(N)=O)n1, CCOC(=O)NC(C(F)(F)F)(C(F)(F)F)P(=O)(c1ccccc1)c1ccccc1, COc1ccc(NC(=O)N(C)C[C@H]2Oc3ncc(C#C[C@@H](C)O)cc3C(=O)N([C@H](C)CO)C[C@H]2C)cc1, Cc1cc(C)c2oc(C(=O)Nc3ccc(S(=O)(=O)Nc4nccc(C)n4)cc3)cc(=O)c2c1, Cc1ccccc1C#CC1=CC(=O)CC(C)(C)C1, COc1ccc(NS(=O)(=O)c2cc(NC(=O)CC(=O)c3ccc([N+](=O)[O-])cc3)ccc2C)cc1, CCN(CC)c1ncnc2c1ncn2[C@H]1CN(Cc2cccs2)C[C@@H](CO)O1, Cc1ccc(C2(C(F)(F)F)N=C3Sc4cc(C)cc(C)c4N3C(=O)N2)cc1 (centres undefined), CCCCN(C1CCS(=O)(=O)C1)S(=O)(=O)c1ccc(C(C)C)cc1 (centres undefined), O=C(COc1ccc(S(=O)(=O)N2CCOCC2)cc1Cl)N1CCOCC1, CC1CCC(CN2CCN=C2N(C)C)CC1 (centres undefined), O=C(Nc1ccc2c(c1)C(=O)OC2)Nc1cccc2ccccc12, O=C(CSc1ccc(-c2cccs2)nn1)Nc1ccccc1F, COc1ccccc1CCNC(=O)c1c(C)nn(CC(C)C)c1Cl, O=C(Cn1nnc2ccccc2c1=O)NCc1ccc(Cl)cc1, CCOC(=O)c1sc(NC(=O)C2CSC3(C)CCC(=O)N23)nc1C (centres undefined), Cc1ccc(C(CNC(=O)Nc2ccccc2)N2CCN(C)CC2)cc1 (centres undefined)

activation, inactive:
Cc1cc2c(cc1C)NC(c1ccccn1)C1=C(CC(C)(C)CC1=O)N2 (centres undefined) 0% [at 15.6 µM, 100% = 6.5 mM cAMP response], CC(C)C(NC(=O)OCc1ccccc1)C(=O)OCC(=O)N1C(C)CCCC1C (centres undefined) 11.3% [at 15.6 µM, 100% = 6.5 mM cAMP response]
